PubChem BioAssay AID588458 (Sanford-Burnham Center for Chemical Genomics, 2011)
In all, about 360,000 compounds went through this assay and about 3,000 (0.83%) were called active. Shown is part of a subset that was picked to be rich in actives. Unmarked numbers belong to inactive results. No stated cut-off is given here; in the data, active means inhibition above about 50%; inactive means the rest.

These compounds were tested against DNA (cytosine-5)-methyltransferase 1 (Homo sapiens) (UniProt P26358) (assay: inhibition of DNA methyltransferase DNMT1 – biochemical, molecular beacon, fluorescence, HinP1I cleavage, uHTS, primary screen (AID 588458)). Details: at 10 µM, active compounds read high.
DNA (cytosine-5)-methyltransferase 1 (Homo sapiens), sequence (P26358 504-1616 limits assumed): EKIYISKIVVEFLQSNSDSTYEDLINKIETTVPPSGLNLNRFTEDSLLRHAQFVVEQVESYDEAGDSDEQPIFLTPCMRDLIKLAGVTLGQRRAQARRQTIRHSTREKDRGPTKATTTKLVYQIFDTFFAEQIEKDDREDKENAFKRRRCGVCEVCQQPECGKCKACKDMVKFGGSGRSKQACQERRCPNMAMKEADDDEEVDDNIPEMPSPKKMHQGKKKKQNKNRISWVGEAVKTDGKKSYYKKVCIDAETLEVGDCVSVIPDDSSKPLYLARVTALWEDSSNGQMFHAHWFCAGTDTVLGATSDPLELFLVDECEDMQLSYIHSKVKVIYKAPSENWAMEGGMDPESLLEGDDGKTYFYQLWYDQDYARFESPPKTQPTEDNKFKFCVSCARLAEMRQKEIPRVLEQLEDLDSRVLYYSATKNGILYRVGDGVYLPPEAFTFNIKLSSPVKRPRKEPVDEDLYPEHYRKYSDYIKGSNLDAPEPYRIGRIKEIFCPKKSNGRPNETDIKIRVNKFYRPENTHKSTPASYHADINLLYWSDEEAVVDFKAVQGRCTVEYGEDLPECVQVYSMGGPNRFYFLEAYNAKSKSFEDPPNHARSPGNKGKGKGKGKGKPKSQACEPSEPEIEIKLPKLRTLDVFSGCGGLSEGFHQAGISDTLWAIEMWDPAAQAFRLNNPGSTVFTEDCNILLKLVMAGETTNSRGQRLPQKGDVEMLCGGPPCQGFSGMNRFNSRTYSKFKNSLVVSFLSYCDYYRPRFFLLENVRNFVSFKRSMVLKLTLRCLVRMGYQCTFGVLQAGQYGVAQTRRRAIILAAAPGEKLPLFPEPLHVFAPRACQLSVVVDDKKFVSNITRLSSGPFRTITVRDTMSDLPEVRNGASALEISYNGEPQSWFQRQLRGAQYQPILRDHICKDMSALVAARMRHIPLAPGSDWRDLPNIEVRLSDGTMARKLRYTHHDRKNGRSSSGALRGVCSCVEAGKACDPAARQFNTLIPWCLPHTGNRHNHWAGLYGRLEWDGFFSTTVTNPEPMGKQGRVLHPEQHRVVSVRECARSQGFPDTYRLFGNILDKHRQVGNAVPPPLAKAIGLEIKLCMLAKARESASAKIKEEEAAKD

Row | Compound | inhibition (reported as % activation of signal)
1 | COc1ccccc1CCNC(=O)C1CCN(C(=O)/C=C/c2ccccc2)CC1 | -0.55%
2 | O=c1[nH]c(SCc2cccc(F)c2)nc2ccccc12 | -0.9%
3 | CCOc1ccccc1-n1c(SCC(=O)N2CCCC2)nnc1-c1ccoc1C | 7.56%
4 | CCOC(=O)c1c(NC(=O)CSc2nccc(=O)[nH]2)sc(C)c1C | 0.32%
5 | CCCCC(=O)Nc1c2c(nn1-c1ccc([N+](=O)[O-])cc1)CS(=O)(=O)C2 | 0.28%
6 | O=C(CC1C(=O)NCCN1Cc1ccc(-c2ccccc2)cc1)NCc1ccncc1 (stereo unspecified) | -12.2%
7 | COc1ccc(/C=C/C(=O)c2c(O)cc(OC)cc2OC)cc1 | -2.91%
8 | COC(=O)CN1C(=O)N/C(=C/c2ccc(OC)c(C)c2OC)C1=O | 0.3%
9 | CCOc1ccccc1NC(=S)C(=C([O-])c1ccc2c(c1)OCCO2)[n+]1ccc(CC)cc1 | -14.6%
10 | Cc1cc(N2CCCC2)ccc1NC(=O)COc1ccc(Cl)cc1 | 59.6% (active)
11 | Cc1ccc(/C=C/C(=O)Nc2ccc([N+](=O)[O-])c(NC(=O)/C=C/c3ccc(C)o3)c2)o1 | 86.1% (active)
12 | COc1cccc(NC(=O)CN(C)C(=O)c2cc(C3CC3)nn2-c2ccccc2)c1 | -5.25%
13 | CCC(C)Cn1c(O)cc2nn(-c3nc4ccccc4s3)c(=O)c-2c1C (stereo unspecified) | 52.2% (active)
14 | CCOC(=O)N1CC=C2C(C#N)=C(N)C(C#N)(C#N)[C@H](c3cccs3)[C@H]2C1 | 70.4% (active)
15 | CCOC(=O)C1CCCN(C(=O)c2ccc(N(C)C)cc2)CC1 (stereo unspecified) | -7.05%
16 | COC(=O)C(NC(C)=O)(Nc1nc2c(s1)CCCC2)C(F)(F)F (stereo unspecified) | 0.31%
17 | Cc1ccc(NC(=O)OCCNC(=O)c2ccncc2)cc1 | 0.6%
18 | CCN(CC(=O)NCC(=O)Nc1cccc(C)c1C)Cc1ccccc1 | 0.32%
19 | O=C(COc1ccccc1)Nc1ccc(F)cc1 | 2.46%

Row | Compound | inhibition (reported as % activation of signal)
20 | NNc1cccc(C=Cc2ccccc2)cc1=O | 75.5% (active)
21 | Cc1ccccc1NC(=O)Cn1c(=O)n(CC2CCCO2)c(=O)c2ccccc21 (stereo unspecified) | 1.1%
22 | CCC(=O)Nc1cccc(C2=NOC3(C2)C[C@@H](C(N)=O)N(C(=O)c2cc([N+](=O)[O-])cc([N+](=O)[O-])c2C)C3)c1 (stereo partly specified) | 4.19%
23 | COc1ccc(NC(=O)CCC(=O)Nc2cc(OC)c(NC(=O)c3ccco3)cc2OC)c(OC)c1 | -1.01%
24 | COc1ccc(CNC(=O)C(NS(=O)(=O)c2cccc3nsnc23)C(C)C)cc1 (stereo unspecified) | 2.57%
25 | O=C(CCc1nnc2ccc(NCc3ccco3)nn12)Nc1cc(F)ccc1F | 29.7%
26 | CN(Cc1ccc2nsnc2c1)Cc1nc(Cc2cccc(F)c2)no1 | 14.7%
27 | CCOC(=O)c1ccn(S(=O)(=O)c2ccc(C)cc2)c1-c1ccccc1 | 0.08%
28 | CC1(Oc2cccc(F)c2)CCN(Cc2ccccc2OC(F)F)C1 (stereo unspecified) | 8.51%
29 | COc1ccc(S(=O)(=O)N2CCC(C(=O)NCCC(=O)NCCc3cccc(F)c3)CC2)cc1 | 2%
30 | C=CC1=C(C(=O)O)N2C(=O)[C@@H](NC(=O)/C(=N\OCC(=O)O)c3csc(N)n3)[C@H]2SC1 | 81.2% (active)
31 | COc1cccc(C=CC(=O)C=CC=Cc2ccccc2)c1 | 13.2%
32 | O=C(NNc1c2ccccc2nc2ccccc12)c1cc2ccccc2cc1O | -19.2%
33 | O=C(COc1ccc([N+](=O)[O-])cc1)Nc1cccc(C(=O)Nc2ccccc2C(=O)O)c1 | -0.08%
34 | Nc1nc(Br)c2ccccc2c1-c1ccc(F)cc1 | -9.34%
35 | Cc1nnc(N(Cc2ccco2)C(=O)c2ccno2)s1 | -1.27%
36 | CC(NC(=S)NC1CCCCC1)C(c1ccccc1)N1CCOCC1 (stereo unspecified) | 1.12%
37 | O=C(NCc1ccncc1)C1CCCN(S(=O)(=O)c2ccc(Br)cc2)C1 (stereo unspecified) | -0.42%
38 | Cc1ccc2[nH]c(=O)c(CN3CCCCC3)c(-c3ccccc3)c2c1 | -7.9%

Row | Compound | inhibition (reported as % activation of signal)
39 | Cc1oc(CC(C)C)c(CN2CCCC2)c1C(=O)O | -0.29%
40 | COc1ccc(-c2cc(NC=O)c3ncc(-c4cc(OC)c(OC)c(OC)c4)n3c2)c(OC)c1 | -21.8%
41 | COc1ccc(NC(=O)CCCC(=O)c2ccccc2)cc1 | 0.13%
42 | CC(=O)Nc1ccccc1Sc1ccc2c3c(cccc13)C(=O)N(c1ccc(C)cc1)C2=O | 73.9% (active)
43 | CC(C)C1CC2=C(C(=O)OC(C)(C)O2)C(c2ccc(F)cc2)O1 (stereo unspecified) | 0.41%
44 | COc1cc(OC)cc(C(=O)NNC(=O)Cc2cccs2)c1 | 7.66%
45 | CCOc1ccc(NC(=O)c2ccc(NC(=O)COC(=O)c3ccc(NC(=O)CC#N)cc3)cc2)cc1 | 61.4% (active)
46 | CSc1ncccc1C(=O)Nc1ccc(C)cn1 | -0.42%
47 | N#Cc1ccccc1NC(=O)c1ccc2c(c1)OCO2 | 2.15%
48 | O=C(CCC1CCCC1)N=C1SC2CS(=O)(=O)CC2N1Cc1ccccc1 (stereo unspecified) | 14.4%
49 | CCOC(=O)c1sc(=NC(=O)/C=C/c2cccs2)n(C)c1C | 10.1%
50 | O/N=C1\CC2(Cc3nonc31)OCCO2 | 77.1% (active)
51 | CCCNC(=O)C1(C)CCN1C(=O)Cc1ccc(-c2ccccc2)cc1 (stereo unspecified) | -1.26%
52 | CCOC(=O)C(NC(=O)CC(C)C)(Nc1sc2c(c1C(N)=O)CCCC2)C(F)(F)F (stereo unspecified) | 85.2% (active)
53 | O=C1CSC(=S)N1/N=C/c1ccc(O)c([N+](=O)[O-])c1 | 76.8% (active)
54 | C=CCOC(=O)C1=C(C)NC(C)=C(C(=O)OCC=C)C1c1cccs1 | 13.3%
55 | Cc1ccc(SCC(=O)NC(=O)NCc2ccco2)c(C)c1 | 48.3%
56 | O=C(Nc1cccc(-c2nc3ccccc3[nH]2)c1)c1ccc(C(=O)Nc2cccc(-c3nc4ccccc4[nH]3)c2)cc1 | 56.8% (active)
